# Screens deposited in PubChem BioAssay by National Center for Advancing Translational Sciences (NCATS).
# An excerpt weighted towards active compounds, which were near 7.3% of everything screened.
# ELG1 genotox = induces genotoxicity in HEK293T cells with luciferase-tagged ELG1. HEK293T ELG1-luciferase reporter, luminescence, 16 h. Potency, µM (highest dose often 46 µM), actives largely listed as activators. 330,000 compounds, 1.3% hits; also: nearly all actives have a fitted effect of over 60% in size
#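 Reporter readout depends on ELG1 protein level, which increases with genetic stress. After 16 hr compound exposure at 37 °C, luciferase activity was quantified using ONE-Glo.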
# Luc counter = blocks Kinase-Glo luciferase, a counter-screen artifact; Potency, µM (doses to about 38.3 µM), hits mostly inhibitors; Q27757; Kinase-Glo luciferase, ATP luminescence, 8 min; 200,000 compounds, 0.28% hits; also: nearly all actives have a fitted effect of over 60% in size
#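 Luminescence was the read-out, taken after 8-minute incubation at ambient temperature. Luciferase turned over luciferin with 10 uM ATP in imidazole pH 7.2 buffer containing KCl, MgCl2, Tween 20 and BSA.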
# Rab9 promoter act = Rab9 promoter activation; Huh7 Rab9 promoter-luciferase reporter, luminescence, 24 h; Potency, µM (series often up to 9.22 µM), hits mostly activators; 320,000 compounds, 2.8% hits; AID 485297; also: nearly all actives have a fitted effect of over 60% in size
#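 Huh7 cells stably carrying Rab9 promoter–luciferase reporter, plated 1500 cells/well, compound added after 2 h and incubated 24 h at 37 °C; luciferase luminescence then read after 10 min with detection reagent.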
# FLuc modulator = inhibits or activates purified firefly luciferase, miR-21 counter-screen; P08659; purified FLuc, Km substrates, luminescence inhibition; Potency, µM (series often up to 57.5 µM), most hits filed as inhibitors; 360,000 compounds, 6.9% hits; AID 588342; also: nearly all actives have a fitted effect of over 55% in size
# Target sequence (P08659 whole entry, looked up): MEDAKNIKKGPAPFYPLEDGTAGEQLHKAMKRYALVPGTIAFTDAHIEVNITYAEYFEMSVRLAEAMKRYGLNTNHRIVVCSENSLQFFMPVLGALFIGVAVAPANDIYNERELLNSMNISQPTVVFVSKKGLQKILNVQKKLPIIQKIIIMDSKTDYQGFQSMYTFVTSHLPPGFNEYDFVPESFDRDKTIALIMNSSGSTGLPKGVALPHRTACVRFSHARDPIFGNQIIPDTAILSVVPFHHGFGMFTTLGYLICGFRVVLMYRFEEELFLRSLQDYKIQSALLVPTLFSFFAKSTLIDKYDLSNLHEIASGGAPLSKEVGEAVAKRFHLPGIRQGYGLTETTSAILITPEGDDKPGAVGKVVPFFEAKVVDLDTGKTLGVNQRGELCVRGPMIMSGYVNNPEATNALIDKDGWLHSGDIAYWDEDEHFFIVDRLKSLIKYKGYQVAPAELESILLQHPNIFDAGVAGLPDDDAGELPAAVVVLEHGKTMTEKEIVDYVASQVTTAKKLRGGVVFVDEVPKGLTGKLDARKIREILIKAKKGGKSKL
#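 Purified P. pyralis luciferase, 10 nM final, with Km-level 10 uM D-luciferin and 10 uM ATP in 50 mM Tris acetate pH 7.5, 10 mM Mg acetate, 0.01% Tween-20, 0.05% BSA; 6-point qHTS titration about 60 µM downward; luminescence read.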
# NPC1 promoter act = activators of NPC1 promoter; Huh7 NPC1 promoter luciferase reporter, 24 h; Potency, µM (highest dose often 9.22 µM), actives largely listed as activators; 320,000 compounds, 2.4% hits; also: nearly all actives have a fitted effect of over 60% in size
#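 Readout is luciferase luminescence, reflecting NPC1 promoter activation in stably transfected Huh7 cells after 24 h compound exposure at 37 °C in reduced-serum medium with 10% FBS.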
# SMN2 splice up = enhancers of SMN2 splice variant expression; HEK293 SMN2-luciferase splicing reporter, luminescence, 30-36 h; Potency, µM (top dose mostly 46.1 µM), most hits filed as activators; 210,000 compounds, 2.8% hits; AID 1458; also: nearly all actives have a fitted effect of over 55% in size
#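 HEK293 cells carry an SMN2 minigene-luciferase reporter in which exon 7 inclusion puts luciferase in frame. Cells were seeded at 2000 cells/well, attached for 10-12 hours, then exposed to compounds for 30-36 hours at 37C before ONE-Glo luminescence.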
# Numbers stand for hits; n = inactive; u = inconclusive; x = no result shown; [ ] = remark or other dose. Calls follow the shape of the dose curve; as a rule, active = well fitted curve in the direction sought with a large enough effect; inconclusive = small, poorly fitted or top-dose-only effect, or another doubt; inactive = no such curve, though single readings can be large; an effect the other way counts as inactive or inconclusive.
SMILES,ELG1 genotox,Luc counter,Rab9 promoter act,FLuc modulator,NPC1 promoter act,SMN2 splice up
O=[N+]([O-])c1ccc(Cl)c(S(=O)(=O)Nc2ccc(-c3ccc(N4CCOCC4)nn3)cc2)c1,n,x,n,15µM,n,x
C=CCn1c(-c2cc3c(s2)CCC(CC)C3)n[nH]c1=S (stereo unspecified),n,n,n,30µM,n,n
COc1ccc(/C=C2\N=C3CCCCCN3C2=O)cc1,u,n,n,15.1µM,n,u
COc1cc(/C=C2/SC(=O)NC2=O)ccc1OC(=O)c1ccco1,n,x,n,17µM,n,x
N[C@@]1(C(=O)O)CN[C@@H](C(=O)O)C1,x,x,x,x,x,n
O=C(NC1CCCCC1)c1ccc(Cc2nc3ccccc3[nH]2)cc1,x,n,x,x,x,x
Cc1ccc(NS(=O)(=O)c2cc(C(=O)O)ccc2Cl)cc1C,x,n,x,x,x,x
CCOC(=O)Cc1csc(NC(=S)NC(=O)c2ccccc2Br)n1,n,n,n,21µM,n,x
OC(Cc1nc2ccccc2[nH]1)c1ccccc1Cl (stereo unspecified),n,n,n,24µM,n,n
CCOC(=O)c1cc(-c2ccccc2)sc1NC(=O)c1ccc(OC)c(OC)c1,n,n,n,n,n,n
CCC(=O)Nc1cccc(C(=O)/C=C/c2ccc(F)cc2)c1,n,n,n,15µM,n,n
COc1ccc(NC(=O)/C(C#N)=C/c2ccc[nH]2)c(OC)c1,n,x,u,n,3.2µM,x
CC(C)c1ccc(S(=O)(=O)c2cnc(SCC(=O)Nc3ccc4c(c3)OCCO4)[nH]c2=O)cc1,x,x,x,11µM,x,n
O=C1c2ccccc2C(=O)N1CCC1=CCCCC1,u,n,n,15µM,n,n
CCCS(=O)(=O)NCc1cn2cccc(C)c2n1,n,n,n,n,n,n
CCOC(=O)N1CCc2c(sc(NC(=O)c3ccc(Cl)s3)c2C(N)=O)C1,n,n,n,11µM,n,n
COCCNC(=O)/C(C#N)=C/c1ccc2c(c1)OCO2,n,n,n,u,n,x
Cc1nc(Cl)cc(N/N=C/c2ccc(O)cc2)n1,u,x,n,21.3µM,n,x
OCC1OC([S-])[C@H](O)C(O)C1O.[Au+] (stereo partly specified),x,n,x,x,x,n
COc1ccc(-c2cc3nnc(-c4ccccc4)nc3s2)cc1,u,n,u,0.17µM,n,0.71µM
CCOc1cccc2cc(-c3csc(NC(=O)CCC(=O)NCCN4CCCCC4C)n3)c(=O)oc12 (stereo unspecified),u,n,u,10.7µM,u,3.16µM
COc1ccc(-c2cc(C(=O)Nc3ccccc3SC)no2)cc1,n,n,n,n,n,n
CCCN(CCC)C(=O)Cn1c(=O)n(-c2ccc(Cl)c(Cl)c2)c(=O)c2c(C)c(C(=O)N(C)C)sc21,x,x,x,n,x,x
Cc1ccc(OCC(=O)Nc2ccc3nc(SCC(=O)N(C)c4ccccc4)sc3c2)cc1,x,x,x,n,x,x
COc1ccc(/C=N\NC(=O)c2cc(O)c(O)c(O)c2)cc1COc1ccc(C(=O)OCC(C)C)cc1,u,x,n,24µM,n,x
SMILES,ELG1 genotox,Luc counter,Rab9 promoter act,FLuc modulator,NPC1 promoter act,SMN2 splice up
Cc1ccc(OCC(=O)N/N=C\c2ccc(C)o2)c(C)c1,n,n,n,n,n,n
FC(c1nc2ccccc2[nH]1)C(F)(F)F (stereo unspecified),n,n,n,n,n,x
CCCCc1cc2c(cn1)=C(OC(=O)CCC(=O)OC)C(C)(OC(=O)CC)C(=O)C=2 (stereo unspecified),x,n[7.66 µM],x,x,x,n[9.22 µM]
C(=C\c1nccc2c1[nH]c1ccccc12)/c1ccccc1,n,x,u,7.57µM,u,x
COc1ccc(-c2cc(=O)c3ccccc3s2)cc1,2.31µM,u,0.891µM,1.07µM,1.41µM,3.98µM
Cc1cc(C)c2c(n1)nn1c(C)c(CCC(=O)NCc3ccc(Cl)cc3)c(C)nc21,x,x,x,n,x,n
O=C(Oc1ccc2ccc(=O)oc2c1)c1ccc([N+](=O)[O-])cc1,n,x,n,n,n,x
c1ccc(-c2nc(C3CCCCC3)no2)cc1,21µM,n,n,17µM,n,n
CCOc1ccccc1CNc1nc2ccccc2n1C,n,x,n,n,n,x
COc1ccc(NC(=O)CN(C)C(=O)c2ccc(S(=O)(=O)Nc3ccccc3F)cc2)cc1,n,x,n,13µM,n,x
COc1ccc(-c2cc3ncnc(Cl)c3s2)cc1,u,x,u,3.38µM,3.55µM,x
CCOc1ccc2nc(SCC(=O)Nc3ncccn3)[nH]c2c1,n,n,n,u,n,n
Cc1c(-c2nc(-c3ccc4c(c3)OCO4)no2)nnn1-c1ccc(C(C)C)cc1,x,x,x,n,x,x
